Test results published in PubChem BioAssay (NCI).
Several values for one entry are separate records, joined by “and”; a condition that tells them apart may be missing. Identical values can stand only once. This is part of a sample that, as a whole, favours compounds with a hit. Of some 79,000 tested, about 15% had one in any assay. No stated cut-off is given here; in the data, active means growth inhibition above about 70%; inactive means the rest.

Legend:
[1] = NCI Yeast Anticancer Drug Screen. Data for the rad50 strain (AID 155);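 further: 0% = growth of vehicle-only cultures of the same strain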; details: S. cerevisiae rad50 strain growth inhibition, active compounds read high; at 50.0 µM unless noted
Method in brief: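 Growth of the mutant yeast was measured after compound exposure and referenced to vehicle-treated cultures.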

[2] = NCI Yeast Anticancer Drug Screen. Data for the mec2-1 strain (AID 157); details: S. cerevisiae mec2-1 strain, active compounds read high; at 50.0 µM unless noted
Method in brief: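 mec2-1 yeast strain, carrying an alteration in DNA damage repair or cell cycle control, was exposed to compounds; growth inhibition was measured relative to vehicle-treated controls.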

[3] = NCI Yeast Anticancer Drug Screen. Data for the sgs1 mgt1 strain (AID 161);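 further: 0% = growth of cultures given vehicle only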; details: S. cerevisiae sgs1 mgt1 strain, active compounds read high; at 50.0 µM unless noted
Method in brief: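 Growth of a repair-deficient yeast mutant was monitored after compound treatment and expressed as inhibition relative to vehicle-treated cultures.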

[4] = NCI Yeast Anticancer Drug Screen. Data for the cln2 rad14 strain (AID 165);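 further: 0% = growth equal to vehicle treated cultures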; details: S. cerevisiae cln2 rad14 strain, active compounds read high; at 50.0 µM unless noted
Method in brief: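 Yeast carrying cln2 and rad14 alterations (cell cycle control and DNA damage repair) were exposed to compounds. Growth inhibition was measured against vehicle-treated controls.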

[5] = NCI Yeast Anticancer Drug Screen. Data for the bub3 strain (AID 167); details: S. cerevisiae bub3 mutant strain, active compounds read high; at 50.0 µM unless noted
Method in brief: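 Whole-cell yeast assay. The mutant strain was incubated with compounds, and growth inhibition was determined by comparison with vehicle-treated cells.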

[6] = NCI Yeast Anticancer Drug Screen. Data for the mlh1 rad18 strain (AID 175); details: S. cerevisiae mlh1 rad18 strain growth inhibition, active compounds read high; at 50.0 µM unless noted
Method in brief: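 Growth inhibition of the yeast strain was measured after compound exposure and expressed relative to vehicle-treated controls. The strain carries defined defects in DNA damage repair.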

Measured: growth inhibition

COc1ccc(/C=C/C(=O)O)c(OC)c1
inactive: [1] 1.25% | [2] 30.9% | [3] -7.55% | [4] 25.2% | [5] 28.1% | [6] -9.7%

C/C(CC1(O)C(=O)Nc2ccccc21)=N\O (stereo not given)
inactive: [1] -1.95% and -34.7% | [2] -8.5% and -46.1% | [3] -30.6% | [4] 8.6% | [5] -16.2% | [6] 6.55% and -10%

CC(C)C1CO[C@]2(C)CCC(=O)N12 (stereo not given in full)
inactive: [1] 4.6% | [2] 11.9% | [3] -2.6% | [4] 13.8% | [5] 6.3% | [6] 9.95%

COc1ccc(-[n+]2nc(S(=O)(=O)O)c(/C=C/c3ccc(N(C)C)cc3)cc2C#N)cc1
inactive: [1] -13.8% | [2] -9.05% | [3] 20.1% | [4] 6.65% | [5] 5.85% | [6] -9.5%

COC1OCC(N=[N+]=[N-])C(OS(C)(=O)=O)C1OS(C)(=O)=O (stereo not given)
inactive: [1] -1.65% | [2] -4.3% | [3] 6.85% | [4] -6.75% | [5] -16.4% | [6] -34.5%

O=c1[nH]c(/C=C/c2ccccc2)c([N+](=O)[O-])c(=O)[nH]1
inactive: [1] -7% | [2] 2.9% | [3] -12.7% | [4] -19.6% | [5] 26.6% | [6] 16.8%

CCC(=O)OC(C)COc1ccccc1 (stereo not given)
inactive: [1] -6.2% | [2] 3.25% | [3] -3.9% | [4] -43.5% | [5] -5.8% | [6] -10.4%

O=C(O)CCN1C(=O)CSC1=S
inactive: [1] 6.7% | [2] 2.15% | [3] -21.8% | [4] -2.4% | [5] 20.6% | [6] -5.7%

CCCCCCOS(=O)(=O)c1ccc(C)cc1
inactive: [1] 23.1% | [2] -9.95% | [3] -2.1% | [4] 16.6% | [5] 6.7% | [6] 22.4%

NNC(=O)c1nc2ccccc2s1
inactive: [1] 18.1% | [2] 4.75% | [3] -8.3% | [4] 5.95% | [5] 8.95% | [6] 20.6%

O=C1CC2c3ccccc3CCN2C2=C1CCC2 (stereo not given)
inactive: [1] 13.6% | [2] 13.1% | [3] -0.4% | [4] -16.2% | [5] 0.5% | [6] 18.7%

O=C(O)/C=C/c1cccc(F)c1
inactive: [1] -16.6% | [2] -12.2% | [3] -4.9% | [4] -15.9% | [5] -17% | [6] 10.2%

CC(C)c1cccc(C(C)C)c1NC(=O)N1CCCCC1
inactive: [1] 4.8% | [2] -16.2% | [3] 0.05% | [4] 3.85% | [5] -1.65% | [6] 10.2%

O=[N+]([O-])C(c1ccccc1)C(c1ccccc1)C(c1ccccc1)[N+](=O)[O-] (stereo not given)
inactive: [1] 4.25% | [2] 6.05% | [3] 5.6% | [4] 23.2% | [5] 22.6% | [6] 10%

CC1(CI)COC(c2ccccc2)(C2CCCCC2)OC1 (stereo not given)
inactive: [1] 2.95% | [2] -5.15% | [3] 5.2% | [4] 35.3% | [5] -16.2% | [6] 15.9%

CN(C)CCS(=O)(=O)c1ccc(Cl)cc1
inactive: [1] 38.9% | [2] 14.6% | [3] 14.4% | [4] 16.5% | [5] 9.85% | [6] 20.6%

O=C1c2cc(F)ccc2-c2c(F)ccc(F)c21
inactive: [1] 38.1% | [2] 8.7% | [3] 27.7% | [4] 11.1% | [5] 23.6% | [6] 23.5%

CCN(CC)CCC(=O)c1ccc(Cl)cc1
inactive: [1] 19.6% | [2] 21.4% | [3] 14.1% | [4] 10.3% | [5] 1.05% | [6] 17.4%

C=C1C(=O)OC2CC(C)C(/C=C/C(C)=O)=CCC12 (stereo not given)
inactive: [1] -7.45% | [2] -7.6% | [3] -19.9% | [4] -12.5% | [5] -43% | [6] -99.8%

O=c1nc2sccn2c2ncccc12
inactive: [1] -18.5% | [2] 5.35% | [3] -11.8% | [4] 46.6% | [5] 10.9% | [6] 16.1%

CC(=O)c1cccc(NC(=O)Oc2cc(=O)oc3ccccc23)c1
inactive: [1] 5.75% | [2] 19.3% | [3] 12.4% | [4] -4.6% | [5] 38.2% | [6] 29.5%

NC(=O)c1cncn1C1OCC(O)C(O)C1O (stereo not given)
inactive: [1] 10.2% | [2] 6.4% | [3] 3.85% | [4] -6.8% | [5] 3.1% | [6] -20.2%

CC(C)(C)C1C=C(Sc2ccccc2)C(=O)O1 (stereo not given)
inactive: [1] 28.8% | [2] 7.3% | [3] 6.25% | [4] 1.8% | [5] 61.2% | [6] 30.1%

CCOC(=O)c1ccc(N/C(C)=C/C(=O)OC)cc1
inactive: [1] 3.45% | [2] -8.4% | [3] 11.2% | [4] -20.7% | [5] 1.95% | [6] 3.55%

CCN(CC)CCOC(=O)c1cc2ccccc2s1
inactive: [1] 23.2% | [2] 8.85% | [3] 13.1% | [4] 2.85% | [5] -1.35% | [6] 10.4%

COC(=O)C(Cc1ccc(N(C)C)cc1)(NC(=O)c1ccccc1)P(=O)(OC)OC (stereo not given)
inactive: [1] -17.8% | [2] 10.8% | [3] -28.2% | [4] 1.9% | [5] 4.4% | [6] -5.4%

CCOc1ccc(/C=C(\C(=O)c2ccccc2)S(=O)(=O)c2ccc(OC)cc2)cc1OC
inactive: [1] 17.9% | [2] 45.5% | [3] 1.2% | [4] 5.8% | [5] 29.6% | [6] 57%

Cc1nnc(-n2cccc2)s1
inactive: [1] 0.8% | [2] -18.9% | [3] -5.3% | [4] -3.55% | [5] -4.1% | [6] 3.25%

COc1ccc(OC)c2[nH]c(Sc3c([N+](=O)[O-])ncn3C)nc12
inactive: [1] -5.95% | [2] -13.9% | [3] -15.4% | [4] 8.55% | [5] -15.2% | [6] -7.7%

CCCCCCC(=O)C/C(=N/NC(N)=S)C(=O)NC1C2CC3CC(C2)CC1C3 (stereo not given)
inactive: [1] -14.8% | [2] -19.2% | [3] -48.7% | [4] 29.4% | [5] -2.3% | [6] -34.5%

CCOC(=O)NC(=O)c1cn(CCCCCCCCCCC(=O)N2CCN(CCn3cc(C(=O)NC(=O)OCC)c(=O)[nH]c3=O)CC2)c(=O)[nH]c1=O
inactive: [1] 27.2% | [2] 18.4% | [3] 17.9% | [4] 5.8% | [5] -6.2% | [6] 6.45%

CCC(=O)c1cccc2cccc(C(c3ccccc3)c3ccccc3)c12
inactive: [1] 1.85% | [2] 14.4% | [3] 6.35% | [4] -7.05% | [5] 8.7% | [6] -19.6%

COc1cccc(C2c3cc4c(cc3OC(NNS(=O)(=O)c3ccc(C)cc3)C2C)OCO4)c1OC (stereo not given)
inactive: [1] 3.75% | [2] 4.55% | [3] 10.3% | [4] 8.05% | [5] 36.9% | [6] 18.2%

COC(=O)C1(C)C=C(Nc2ccccc2)C(=O)N1c1ccccc1 (stereo not given)
inactive: [1] -3.45% | [2] -19.8% | [3] 6.2% | [4] 21.8% | [5] 23.4% | [6] 2.25%

CN1N=CSC12C(=O)N(c1ccccc1)C(=O)N2c1ccccc1 (stereo not given)
inactive: [1] 0.4% | [2] -1.55% | [3] 0.95% | [4] 20.1% | [5] 3.15% | [6] -14.2%

COC1CCC(=O)N1CN(C(C)=O)c1ccc(C)cc1 (stereo not given)
inactive: [1] 10.4% | [2] 9.1% | [3] -25.2% | [4] 28.4% | [5] 3.75% | [6] -28.1%

CC1=Nc2ccccc2SC2(C1)C(C1COC(C)(C)O1)OC1OC(C)(C)OC12 (stereo not given)
inactive: [1] 7.4% | [2] 11.1% | [3] 21.1% | [4] 21.4% | [5] -9.55% | [6] 12.8%

CC(C)(O)C(O)c1ccccc1 (stereo not given)
inactive: [1] 10.9% | [2] 7% | [3] 9.1% | [4] 2.3% | [5] 1% | [6] 1.35%

COc1ccc2c(c1)[nH]c1c3ccc(OC)cc3oc(=O)c21
inactive: [1] -52% | [2] -50% | [3] -35.5% | [4] 1.95% | [5] -38.6% | [6] -33.9%

Clc1ccccc1NN(Cc1ccncc1)c1ccccc1Cl
inactive: [1] 55.6% | [2] 23.1% | [3] 23.7% | [4] 26.9% | [5] 34.1% | [6] 53.1%
